ALOX12 inhib: inhibitors of human 12-lipoxygenase (ALOX12) | Potency, µM (top dose mostly 57.1 µM), for the others: at the highest dose activity change, negative = inhibition, hits mostly inhibitors | purified 12-hLO, xylenol orange hydroperoxide absorbance | actives 0.12% (n = 150,000) | P18054; further: nearly all actives have a fitted effect of over 55% in size
Target sequence (P18054 whole entry, looked up): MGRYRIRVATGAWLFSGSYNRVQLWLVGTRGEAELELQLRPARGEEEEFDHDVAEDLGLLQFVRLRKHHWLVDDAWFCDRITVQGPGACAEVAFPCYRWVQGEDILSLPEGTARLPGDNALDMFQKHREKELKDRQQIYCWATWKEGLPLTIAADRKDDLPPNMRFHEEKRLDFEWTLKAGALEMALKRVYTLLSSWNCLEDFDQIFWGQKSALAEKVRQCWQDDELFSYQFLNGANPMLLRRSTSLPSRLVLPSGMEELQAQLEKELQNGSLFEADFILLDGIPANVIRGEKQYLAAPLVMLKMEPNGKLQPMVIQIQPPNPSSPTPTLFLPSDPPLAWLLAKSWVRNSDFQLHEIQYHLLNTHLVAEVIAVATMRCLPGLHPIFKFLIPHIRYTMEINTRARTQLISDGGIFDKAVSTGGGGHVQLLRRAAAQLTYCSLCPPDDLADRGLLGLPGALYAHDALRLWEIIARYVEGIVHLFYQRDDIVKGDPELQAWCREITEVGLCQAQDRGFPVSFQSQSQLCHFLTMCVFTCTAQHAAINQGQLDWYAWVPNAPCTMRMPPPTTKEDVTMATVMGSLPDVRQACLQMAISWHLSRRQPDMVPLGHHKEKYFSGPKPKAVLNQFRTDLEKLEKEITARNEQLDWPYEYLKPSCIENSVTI
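Xylenol orange chromogenic assay: hydroperoxide from 12hLO oxidises Fe(II), giving red-shifted Fe(III)-XO absorbance. Conditions: 150 nM enzyme, 40 uM arachidonic acid, 25 mM Hepes pH 7.0, 0.01% Triton X-100, 30 min, room temperature.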
HPGD block: inhibitors of human 15-hydroxyprostaglandin dehydrogenase (HPGD); P15428; Potency, µM, inactives show at the highest dose activity change, negative = inhibition, hits mostly inhibitors; purified HPGD, NADH fluorescence kinetic, PGE2 substrate; actives 4.3% (n = 150,000); active means well fitted inhibition curve with a large enough effect, not every such curve was filed as active; inconclusive means small, poorly fitted or top-dose-only effect, or another doubt; inactive means no such curve, though single readings can be large or run the other way
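NADH formation kinetics: reaction with 30 uM PGE2 and 1 mM NAD+ (final), 20 nM enzyme, Tris-HCl pH 8 with Tween 20, after 15 min compound preincubation at room temperature. Fluorescence change, last versus first of five reads.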
p53ts 32C kill: kills p53ts cells at the permissive temperature; H1299-p53A138V at 32C, ATP luminescence viability, 24 h; Potency, µM (top dose mostly 46.1 µM), without a hit: at the top dose activity change, negative = cytotoxicity, usual class: cytotoxic; actives 0.93% (n = 130,000);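 further: 0% = DMSO and -100% = full killing by reference compound; nearly all actives have a fitted effect of over 55% in size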
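Viability by ATPlite luminescence after 24 h compound treatment (up to 46 uM) at the permissive 32C. Cells are H1299 carrying p53 A138V. Scale runs from DMSO basal to 100 uM tamoxifen as full kill; AC50 from Hill fits.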
p53ts 39C kill: p53ts cell cytotoxicity, nonpermissive temperature. H1299-p53A138V viability at 39C, ATP luminescence, 24 h. Potency, µM (highest dose often 46.1 µM), for the others: at the top dose activity change, negative = cell killing, most hits filed as cytotoxic. actives 1.5% (n = 130,000); further: nearly all actives have a fitted effect of over 55% in size
Active calls of the source: *; ? = inconclusive; · = not tested or not shown; [ ] = remark or other dose. Hits are enriched below; roughly 4.4% of the tested compounds scored in any of these assays. Unless noted, the call rests on the fitted dose curve; in most records, active means well fitted curve in the direction sought with a large enough effect; inconclusive means small, poorly fitted or top-dose-only effect, or another doubt; inactive means no such curve, though single readings can be large; an effect the other way counts as inactive or inconclusive. Unless noted, on the % scale 0 is the no-effect control and ±100 the full control effect; potency means the concentration at half of the fitted maximal effect.

SMILES	ALOX12 inhib	HPGD block	p53ts 32C kill	p53ts 39C kill
O=C(Nc1cccc(O)c1)c1noc2c1CCc1ccccc1-2	-2%	-16%	4µM*	2.5µM*
Cc1cc(SCC(=O)Nc2cccc(S(=O)(=O)NC3=NCCCCC3)c2)c(C)cc1Br	0%	-7%	·	·
CCOC(=O)c1c(S(=O)(=O)NCC(=O)N(C)Cc2ccccc2)c(C)n(C)c1C	·	·	8%	-2%
CCCCCCCCc1nc(=S)[nH][nH]1	-23%	16µM*	-2%	9%
O=C(Oc1ccc(Cl)cc1)c1cc(-c2ccc3c(c2)OCCO3)on1	·	·	-15%	?
Cc1cc(=O)[nH]c(SCC(=O)Nc2ccc(Br)cn2)n1	-4%	-2%	9%	12%
CCc1ccc(C2C(C#N)=C(N)SC(N)=C2C#N)cc1	?	35µM*	7%	5%
CCSC1=C(C#N)C(c2ccc3c(c2)OCO3)C2=C(CCCC2=O)N1 (stereo unspecified)	3%	14µM*	·	·
CCCCNS(=O)(=O)c1ccc2nc(SCC(=O)N3CC(C)OC(C)C3)[nH]c2c1 (stereo unspecified)	1%	16µM*	·	·
O=C(CCCCn1c(=O)c2ccccc2n(Cc2ccccc2Cl)c1=O)NCc1ccc2c(c1)OCO2	·	·	-8%	-8%
Cc1cccc(CNc2cc(-c3ccccc3C)ncn2)c1	-6%	16µM*	-3%	-8%
Oc1ccc(-c2nc(-c3ccc(O)c(O)c3)cs2)cc1	5µM*	?	4%	-21%
CCC1(O)CC2CN(CCc3c([nH]c4ccccc34)[C@@](C(=O)OC)(c3cc4c(cc3OC)N(C=O)C3[C@]45CCN4CC=C[C@@](CC)([C@@H](OC(C)=O)[C@]3(O)C(=O)OC)[C@H]45)C2)C1 (stereo partly specified)	·	-29%	·	·
Cc1cnc(CNc2nc(-c3ccccc3C(F)(F)F)nc3ccccc23)cn1	·	·	5%	-1%
CCc1ccc(Nc2nnc(-n3nc(C)cc3C)c3ccccc23)cc1	·	·	3%	-20%
Cn1c(/C(C#N)=C/c2ccccc2Br)nc2ccccc21	·	·	10µM*	?
Cc1nnc(Sc2cc(C(=O)NCCCN(C)Cc3ccccc3)c3ccccc3n2)s1	-4%	-25%	·	·
CC1(c2ccc(OC(F)F)cc2)NC(=O)N(/N=C/c2c(O)ccc3ccccc23)C1=O (stereo unspecified)	-3%	-24%	·	·
COc1cccc(N2CCN(C(=O)Cn3nc(C)n4c(cc5c(OC)cccc54)c3=O)CC2)c1	·	·	8%	-9%
Cc1cccc(-c2nc3c4ccccc4nc(N4CCN(c5ccccc5F)CC4)n3n2)c1	·	·	12%	-11%
CSc1nc(C)cc(-n2cc(F)c(=O)[nH]c2=O)n1	0%	14µM*	3%	9%
CC(=O)NCCNc1nc(-c2ccc(N(C)C)cc2)nc2ccccc12	-4%	-27%	?	13µM*
COc1cccc(/C=C2\C(=O)C(=O)c3ccccc32)c1	-6%	3.5µM*	·	·
CC1(C)CC(=O)c2c(oc3cc4c(cc23)OCO4)C1	?	2.5µM*	-5%	-12%
N[C@@H](Cc1cccc([N+](=O)[O-])c1)C(=O)O	3%[11.4 µM]	-6%	18%[9.22 µM]	-4%[9.22 µM]
SMILES	ALOX12 inhib	HPGD block	p53ts 32C kill	p53ts 39C kill
O=C(Nc1ccccc1C(F)(F)F)c1cc2ccccn2n1	·	·	10µM*	7.9µM*
CC(C)OCCCNC(=O)C(=O)Nc1c2c(nn1-c1ccccc1)CS(=O)(=O)C2	·	·	1%	-2%
COc1cccc(C(c2sc3nc(-c4ccco4)nn3c2O)N2CCOCC2)c1 (stereo unspecified)	·	·	-13%	-4%
Cc1[nH]c2ccccc2c1N=Nc1ccccc1C(=O)O	-15%	14µM*	·	·
O=C(O)c1ccccc1NS(=O)(=O)c1cccc2ccccc12	-10%	-4%	2%	-2%
Nc1nc(SCc2ccc(Cl)cc2Cl)ns1	-14%	-5%	-4%	0%
Cn1c(NCCCO)nc2c1c(=O)n(Cc1ccccc1F)c(=O)n2C	0%	-2%	·	·
Nc1cc(N)nc(SCC(=O)N2CCN(C(=O)c3ccco3)CC2)n1	1%	-3%	·	·
O=C(NC1CCCCCC1)c1ccc2c(c1)sc1nc(-c3ccc(F)cc3)cn12	·	·	-5%	-3%
O=C(CCCCCN1C(=O)c2ccccc2C1=O)NC1CCCC1	-4%	4.5µM*	-14%	11%
